Test results: PubChem BioAssay (NCI)
About 83,000 compounds went through this panel and 20% of them were active in at least one assay; those are over-represented in the sample as a whole.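 The test compound was applied at a single concentration to cells in 96-well plates for 48 hours, and percent growth was recorded.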 The source made the active and inactive calls. Rule for the calls: active = growth percent below 10; inactive = the rest.

The compounds below were run on MDA-MB-468 breast (assay: NCI-60 one-dose screen, 48 h (100 = growth as untreated, 0 = no growth, -100 = all killed)). Settings: 10 µM unless noted.

| SMILES | growth |
| --- | --- |
| CCOC(=O)C1CCCN1C(=O)C1(NC(C)=O)CCCC1 (stereo unspecified) | 98.9% (inactive) |
| CC1(C)[C@@H](NOCCCN)CC[C@]2(C)[C@H]3C(=O)C=C4[C@@H]5C[C@](C)(C(=O)O)CC[C@]5(C)CC[C@@]4(C)[C@]3(C)CC[C@@H]12 | -39.5% [100 µM] (active) |
| CCCCCC/C=N/Nc1ccc([N+](=O)[O-])cn1 | 108% (inactive) |
| COc1ccc(Nc2ncc(C#N)c(NCCCNC(=O)C3CCC3)n2)cc1 | 43% (inactive) |
| CN1C(=O)/C(=C/c2ccc(C(=O)Nc3ncc(Cc4cccc(C(F)(F)F)c4)s3)cc2)SC1=S | -2.76% (active) |
| CC(C)CCSc1nc(Nc2ccccc2)c(C#N)c(-c2ccc(F)cc2)n1 | 60.6% (inactive) |
| O=C1/C(=C\c2ccc(F)cc2)CN(C(=O)c2ccc([N+](=O)[O-])cc2)C/C1=C\c1ccc(F)cc1 | 0.822% (active) |
| S=C1CCSC(=S)N1CCCN1C(=S)CCSC1=S | 37.8% (inactive) |
| Nc1ccccc1NC(=O)c1ccc(CN2CCC/C(=C\c3cccc(Cl)c3)C2=O)cc1 | -10.1% (active) |
| CN(C)CCC(=O)Nc1ccc(-n2cc(-c3cccc(NC(=S)Nc4cccc(-c5cn(-c6ccc(NC(=O)CCN(C)C)cc6)nn5)c4)c3)nn2)cc1 | -9.56% (active) |
| C[C@@H]1O[C@@H](O[C@@H]2C[C@H](c3ccc4c(c3O)C(=O)C3=C(C4=O)[C@@]4(O)C(=O)C[C@](C)(O)C[C@@]4(O)C=C3)O[C@H](C)[C@H]2O)CC[C@@H]1O[C@H]1C[C@@H](O)[C@H](O)[C@@H](C)O1 | 106% (inactive) |
